From PubChem BioAssay
GDH-TPI counter-1: inhibits GDH-TPI coupling enzymes, artifact for Mtb FBA screen; GDH-TPI coupled enzyme counterscreen, NADH absorbance; inhibition, % at 4.8 µM; 360,000 compounds, 1.2% hits; AID 588335; in the data active means inhibition above about 30%
3CLpro inhibitor: SARS-CoV 3CLpro protease inhibition. recombinant SARS-CoV 3CLpro, quenched FRET peptide cleavage. inhibition, % at 6 µM. 290,000 compounds, 0.14% hits. AID 1706; in the data active means inhibition above about 12%
PrPC surface inh: reduces human prion protein on the cell surface. P04156. inhibition, % at 13.8 µM. cell surface PrPC, TR-FRET read-out. 370,000 compounds, 0.43% hits; in the data active means inhibition above about 24%
Mtb FBA inh: inhibitors of M. tuberculosis fructose-bisphosphate aldolase; P9WQA3; purified M. tuberculosis FBA, fluorescence read-out; inhibition, % at 1 µM; 360,000 compounds, 2.3% hits; AID 588726
Target sequence (P9WQA3 whole entry, looked up): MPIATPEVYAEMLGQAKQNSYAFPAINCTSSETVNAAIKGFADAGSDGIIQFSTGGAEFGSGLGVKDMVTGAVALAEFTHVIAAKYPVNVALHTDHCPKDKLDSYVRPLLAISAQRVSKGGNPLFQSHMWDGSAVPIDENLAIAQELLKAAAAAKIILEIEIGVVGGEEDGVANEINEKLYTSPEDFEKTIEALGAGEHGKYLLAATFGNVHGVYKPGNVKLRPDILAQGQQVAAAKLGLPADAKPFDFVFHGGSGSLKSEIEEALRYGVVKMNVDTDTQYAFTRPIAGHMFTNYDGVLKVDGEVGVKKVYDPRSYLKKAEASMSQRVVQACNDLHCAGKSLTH
Vc quorum ag: inducers of Vibrio cholerae quorum light production without autoinducers; V. cholerae BH1578 lux reporter, luminescence, 6 h; activation, % at 18.7 µM; 350,000 compounds, 0.16% hits; AID 588436; in the data active means activation mostly above about 9.7%, no sharp cut-off
Mtb FBA confirm: Mtb FBA inhibition, confirmed; 5,600 compounds, 78% hits; inhibition, % at 1 µM; purified M. tuberculosis FBA, fluorescence read-out; AID 651616; shares compounds with Mtb FBA inh
GDH-TPI counter-2: inhibits GDH-TPI coupling enzymes, flagging Mtb FBA hits | shares compounds with Mtb FBA inh | AID 652141 | inhibition, % at 1 µM | 5,600 compounds, 81% hits | GDH-TPI coupled enzyme counterscreen, fluorescence; in the data active means inhibition above about 10%
Of the large screens only hits and unclear results are named; the others gave an inactive call (follow-up assays come after a bar, where shown). Compounds with a hit are over-represented: about 3.9% of the library has one in this group of screens. Unless noted, no stated cut-off is given here; in the data, active means inhibition above about 27%; inactive means the rest.

CC1(C)CC(=O)C2=C(C1)c1c(ccc3ccccc13)NC2c1ccc(Br)o1 (centres undefined)	Mtb FBA inh 31.5 | Mtb FBA confirm 173.7 | GDH-TPI counter-2 148.4
Cc1cc(C)cc(-n2c(N)c(C(=O)Nc3c(C)n(C)n(-c4ccccc4)c3=O)c3nc4ccccc4nc32)c1	none
COc1ccc(C(=O)/C=C/Nc2ccc([N+](=O)[O-])cc2C)c(OC)c1	none (no result: PrPC surface inh)
COc1ccc(-c2ccc3c(c2)S(=O)(=O)c2cccc(C(=O)N4CCN(c5c(Cl)cncc5Cl)CC4)c2C3=O)cc1OC	none (no result: 3CLpro inhibitor)
COc1ccc2oc(=Nc3cccc(F)c3)c(C(N)=O)cc2c1	Mtb FBA inh 39 | Mtb FBA confirm inactive | GDH-TPI counter-2 inactive
O=C(N/N=C/c1ccc(N2CCOCC2)cc1)c1ccccc1NS(=O)(=O)c1cccs1	GDH-TPI counter-1 38, Mtb FBA inh 44 | Mtb FBA confirm active | GDH-TPI counter-2 active
Cc1ccnc(NC(=O)CCc2c[nH]c3ccccc23)c1	none
O=C(C[C@H]1C[C@@H]2c3cc(NS(=O)(=O)c4ccccc4)ccc3O[C@@H]2[C@H](CO)O1)N1CCOCC1	none (no result: 3CLpro inhibitor)
COc1ccc(/C=C/c2c(-c3ccc(OC)cc3)oc3cccnc23)cc1	Mtb FBA inh 41 | Mtb FBA confirm inactive | GDH-TPI counter-2 inactive
COc1cc2c(c(OC3OC(CO)C(O)C(O)C3O)c1)C(=O)CC(c1ccc(O)cc1)O2 (centres undefined)	none (no result: GDH-TPI counter-1, 3CLpro inhibitor, Mtb FBA inh, Vc quorum ag)
Cc1ccc2nc(NCCC(=O)O)nc(-c3ccccc3)c2c1	Mtb FBA inh 36 | Mtb FBA confirm 48 | GDH-TPI counter-2 48
Cc1nnc(SCC(=O)NC(C)(C)C)n1NCc1ccc(N(C)C)cc1	Mtb FBA inh 44 | Mtb FBA confirm 60 | GDH-TPI counter-2 54
CC(=O)c1cc(F)c(N2CCN(C(=O)COc3ccccc3F)CC2)cc1C	Mtb FBA inh 38 | Mtb FBA confirm inactive | GDH-TPI counter-2 inactive
O=C1CC(NS(=O)(=O)c2ccc([N+](=O)[O-])cc2)CN1c1cccc(F)c1 (centres undefined)	none (no result: 3CLpro inhibitor)
Nc1ccc(-c2nc3ccc(-c4nc5ccccc5o4)cc3[nH]2)cc1	GDH-TPI counter-1 57, Mtb FBA inh 84 | Mtb FBA confirm 36 | GDH-TPI counter-2 25
O=C(N/N=C/c1cccc([N+](=O)[O-])c1)c1c[nH]c2ccccc12	none
CC1CCN(c2oc(Cc3cccc4ccccc34)nc2C#N)CC1	none (no result: Vc quorum ag)
O=c1/c(=C/c2ccccn2)sc2n1CN(c1ccccc1)CN=2	none
C/C(O)=c1/cnc2nc3ccccc3n2c1=O	Mtb FBA inh 29.8 | Mtb FBA confirm inactive | GDH-TPI counter-2 20.9
Cc1ccccc1-c1nc(C#N)c(N2CCCCC2)o1	Mtb FBA inh 70 | Mtb FBA confirm inactive | GDH-TPI counter-2 inactive
COC(=O)CC(=O)CSc1nc2c(cc1C#N)CCCCC2	Mtb FBA inh 39 | Mtb FBA confirm 141 | GDH-TPI counter-2 98
COc1ccc(S(N)(=O)=O)cc1C(=O)OCC(=O)N1CC(=O)Nc2ccccc21	none (no result: 3CLpro inhibitor)
CCOC(=O)/C=c1/s/c(=C/c2ccc3cc(OC)ccc3c2)c(=O)n1CC(=O)NCc1ccc2c(c1)OCO2	none (no result: 3CLpro inhibitor)
C[C@@H](NC(=O)c1ccc(C#Cc2cccc(F)c2)cn1)C(C)(C)O	none (no result: GDH-TPI counter-1, 3CLpro inhibitor, Mtb FBA inh, Vc quorum ag)
CC(C)(C)n1nc2c(c1NC(=O)C1CC(=O)N(c3ccc(Cl)cc3)C1)CS(=O)(=O)C2 (centres undefined)	none
COc1ccc2oc(C(=O)OCC(=O)NC3CC3)c(C)c2c1	Mtb FBA inh 44 | Mtb FBA confirm active | GDH-TPI counter-2 active
O=C(NCCO)/C(=C\c1cccs1)NC(=O)c1cccs1	none
COc1ccc(NC(=O)CCc2nnc3ccc(NCc4ccco4)nn23)cc1OC	Mtb FBA inh 89 | Mtb FBA confirm 142 | GDH-TPI counter-2 118
N=c1oc2ccc3ccccc3c2cc1C(N)=S	Mtb FBA inh 104 | Mtb FBA confirm 33 | GDH-TPI counter-2 17
N#CCC[C@H]1CC[C@]2(CCCN(Cc3ccc(Br)cc3)C2)O1	none (no result: GDH-TPI counter-1, 3CLpro inhibitor, Mtb FBA inh, Vc quorum ag)
COc1ccc2nc(SCC(=O)NC(C)c3ccccc3)[nH]c2c1 (centres undefined)	none (no result: 3CLpro inhibitor)
CCCn1nc2cc(C(=O)NCc3ccc(C)cc3)ccc2c1OCC	Mtb FBA inh 52 | Mtb FBA confirm 86 | GDH-TPI counter-2 63
N#Cc1c(NCCCO)nc(-c2ccccc2)c2c1CCCC2	Mtb FBA inh 51 | Mtb FBA confirm 58 | GDH-TPI counter-2 36
COC(=O)Cc1cc(=O)n2c(nc3ccccc32)[nH]1	Mtb FBA inh 65 | Mtb FBA confirm 35 | GDH-TPI counter-2 18
O=C1NCC(COc2ccc([N+](=O)[O-])cc2)O1 (centres undefined)	none
CN(C)c1ccc(/C=C/c2ccc3ccccc3[n+]2C)cc1	none
Cc1cc(=O)oc2cc(NC(=S)NNC(=O)c3c(Cl)cnn3C)ccc12	GDH-TPI counter-1 35, Mtb FBA inh 83 | Mtb FBA confirm 43 | GDH-TPI counter-2 28
Cc1cc(C)nc(Sc2ncnc3sc4c(c23)CCC4)n1	Mtb FBA inh 48.5 | Mtb FBA confirm inactive | GDH-TPI counter-2 inactive
COc1ccc(CC2NCCC3=CC(=O)CCC32)cc1O (centres undefined)	none (no result: 3CLpro inhibitor)
O=[N+]([O-])c1ccc(N2CCOCC2)c([N+](=O)[O-])c1	none (no result: 3CLpro inhibitor)
CCc1cc(=O)oc2cc(OC3CCCCC3=O)ccc12 (centres undefined)	Mtb FBA inh 53 | Mtb FBA confirm 192 | GDH-TPI counter-2 164
COCCCNC(=O)c1c(NC(=O)c2ccco2)n(Cc2ccccc2)c2nc3ccccc3nc12	Mtb FBA inh 45 | Mtb FBA confirm 47 | GDH-TPI counter-2 37
Cc1ccn2cc(CCNC(=O)COc3ccccc3)nc2c1	Mtb FBA inh 35 | Mtb FBA confirm 46 | GDH-TPI counter-2 30
CCN(CC)CCNC(=O)c1cc2c(=O)n(C)c3ccccc3c2s1	Mtb FBA inh 71 | Mtb FBA confirm 129 | GDH-TPI counter-2 87
COc1cccc(OC)c1-c1nnc(-c2cn(C)c3ccccc23)o1	Mtb FBA inh 80 | Mtb FBA confirm active | GDH-TPI counter-2 178
C=CCOc1ccc(-c2n[nH]c(=S)o2)cc1	Mtb FBA inh 35.1 | Mtb FBA confirm 87.1 | GDH-TPI counter-2 76.2
CCn1cc(CN2CCC(n3nccc3NC(=O)C3CCCC3)CC2)cn1	none
Cc1ccccc1C(=O)N1CCC(C(=O)Nc2ccc(S(=O)(=O)N3C(C)CCCC3C)cc2)CC1 (centres undefined)	none (no result: 3CLpro inhibitor)
COc1ccccc1C(=O)C1CCCN(C(=O)c2snnc2C)C1 (centres undefined)	none
COc1cc(C#Cc2c(-c3ccccc3OC)oc3ccccc23)cc(OC)c1	Mtb FBA inh 34 (no result: 3CLpro inhibitor) | Mtb FBA confirm inactive | GDH-TPI counter-2 inactive
Cc1c(OC(C)C(=O)NCCCN2CCOCC2)ccc2c3c(c(=O)oc12)CCCC3 (centres undefined)	Mtb FBA inh 27 | Mtb FBA confirm 48 | GDH-TPI counter-2 38
Cc1ccc(NNc2c(C)nc3ccccc3nc2=O)cc1	none
FC(F)(F)c1ccccc1/C=N/Nc1ccccn1	none
COc1ccc(S(=O)(=O)Nc2ccc(S(=O)(=O)Nc3cc(C)nc(C)n3)cc2)cc1OC	none
